Laboratory results reported in PubChem BioAssay (EPA / NIEHS).
Where “and” joins values, the source holds several entries; their conditions need not be identical. Equal values may be shown once. Inconclusive results are not listed. Calls of active or inactive are those of the source. How the source made its calls: active means hit-call score of the fitted dose curve at least 0.9, where 1 is the maximum; inconclusive means response in the unintended direction; inactive means score below 0.9.

Experiments:
[1] = target: Cellular tumor antigen p53 (Homo sapiens) (UniProt P04637); assay: TOX21_p53_BLA_p2_ratio: Tox21 HCT-116 p53 Agonism Beta-lactamase Assay, Ratio, Phase 2 (AID 2283592)
In short: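 Cleaved-to-uncleaved substrate ratio (460 vs 530 nm) measured in HCT116 cells with an inducible beta-lactamase reporter linked to p53 activity. Compounds incubated 16 h at 37C before 2 h room-temperature CCF4-AM loading.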

[2] = target: Cellular tumor antigen p53 (Homo sapiens) (UniProt P04637); assay: TOX21_p53_BLA_p3_ratio: Tox21 HCT-116 p53 Agonism Beta-lactamase Assay, Ratio, Phase 3 (AID 2283596)
In short: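 Cells were seeded at 4000/well, rested 5 h at 37C, then dosed with DMSO compound solutions (217-fold dilution) for 16 h. CCF4-AM substrate was loaded for 2 h at room temperature, and the 460/530 nm emission ratio was fitted for gain of signal versus DMSO.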

[3] = target: Cellular tumor antigen p53 (Homo sapiens) (UniProt P04637); assay: TOX21_p53_BLA_p5_ratio: Tox21 HCT-116 p53 Agonism Beta-lactamase Assay, Ratio, Phase 5 (AID 2283599)
In short: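 HCT-116 p53-bla cells (4000/well) plated 5 h, dosed with compound (217-fold DMSO dilution) for 16 h at 37 C; CCF4-AM substrate 2 h at room temperature. Activity is the 460/530 nm emission ratio (405 nm excitation), fitted in gain-of-signal direction versus DMSO.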

[4] = TOX21_p53_BLA_p5_viability: Viability Assessment in the Tox21 HCT-116 p53 Agonism Beta-lactamase Assay, Phase 5 (AID 2283600)
In short: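 Viability is taken from cellular ATP content, measured by luciferase luminescence in the same wells after the beta-lactamase ratio read. Cells are seeded at 4000 per well and exposed to DMSO-dissolved compounds, diluted 217-fold, for 16 h.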

[5] = target: Cellular tumor antigen p53 (Homo sapiens) (UniProt P04637); assay: TOX21_p53_BLA_p4_ratio: Tox21 HCT-116 p53 Agonism Beta-lactamase Assay, Ratio, Phase 4 (AID 2283601)
In short: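 HCT-116 p53 beta-lactamase reporter cells (4000/well) preincubated 5 h, then compound (217-fold dilution of DMSO stock) for 16 h at 37C. CCF4-AM substrate added 2 h at room temperature; 460/530 nm emission ratio fitted upward versus DMSO.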

[6] = TOX21_p53_BLA_p4_viability: Viability Assessment in the Tox21 HCT-116 p53 Agonism Beta-lactamase Assay, Phase 4 (AID 2283597);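 further: hits lower the luminescence signal meaning cytotoxicity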
In short: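 Viability is taken as cellular ATP: after 16 h compound exposure of HCT116 cells and a 2 h room-temperature CCF4-AM substrate step, CellTiter-Glo reagent is added and luminescence is measured 30 min later.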

[7] = target: Thyroid hormone receptor alpha (Rattus norvegicus) + Thyroid hormone receptor beta (Rattus norvegicus) (UniProt P18113+P63059); assay: TOX21_TR_LUC_GH3_Antagonist_Followup: Tox21 GH3 Thyroid Hormone Receptor Antagonism Luciferase Follow-Up Assay (AID 2283942)
In short: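 Luminescence read-out (ONE-Glo, 30 min at room temperature) in GH3 reporter cells challenged with 1.0 nM T3 final. Compounds ran at 92 uM to 5nM over 15 concentrations for 24 h; DMSO served as negative control and baseline.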

THRA (gene 7067) = THRA (gene 7067) (UniProt P10827); assay: TOX21_TRA_COA_Antagonist_Followup_ratio: Tox21 Thyroid Hormone Receptor alpha Antagonism through Coactivator Recruitment Follow-Up Assay, Ratio (AID 2283953)
In short: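 GST-TRα LBD 2.5 nM, BSA 0.10%, + cpd; then FITC-SRC-2 peptide 200 nM + Tb-anti-GST Ab 2 nM. TR-FRET ratio 520/495 nm. Norm: DMSO = 0%, T3 = 100%.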

[8] = TOX21_TRB_BLA_Antagonist_Followup_viability: Viability Assessment in the Tox21 Thyroid Hormone Receptor beta Antagonism Beta-lactamase (BLA) Follow-Up Assay (AID 2283961)
In short: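 Cytotoxicity is measured in parallel with the antagonist-mode TRβ beta-lactamase screen, using ATP-coupled luciferase luminescence. Engineered HEK293T cells are treated for 18 h with 11-point compound series in triplicate.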

[9] = target: Retinoic acid receptor RXR-alpha (Homo sapiens) (UniProt P19793); assay: TOX21_TR_RXR_BLA_Antagonist_Followup_ratio: Tox21 Thyroid Hormone Receptor beta Retinoid X Receptor alpha (RXRa) Antagonism Beta-lactamase (BLA) Follow-Up Assay, Ratio (AID 2283972)
In short: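 Antagonist mode used GAL4 UAS-driven beta-lactamase in HEK293T cells expressing RXRa, treated for 16 h with compound concentration series. Activity was taken from the blue/green (460:530 nm) ratio of cleaved to uncleaved substrate.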

Measured: AC50

Cellular tumor antigen p53 (Homo sapiens), sequence (P04637 whole entry, looked up): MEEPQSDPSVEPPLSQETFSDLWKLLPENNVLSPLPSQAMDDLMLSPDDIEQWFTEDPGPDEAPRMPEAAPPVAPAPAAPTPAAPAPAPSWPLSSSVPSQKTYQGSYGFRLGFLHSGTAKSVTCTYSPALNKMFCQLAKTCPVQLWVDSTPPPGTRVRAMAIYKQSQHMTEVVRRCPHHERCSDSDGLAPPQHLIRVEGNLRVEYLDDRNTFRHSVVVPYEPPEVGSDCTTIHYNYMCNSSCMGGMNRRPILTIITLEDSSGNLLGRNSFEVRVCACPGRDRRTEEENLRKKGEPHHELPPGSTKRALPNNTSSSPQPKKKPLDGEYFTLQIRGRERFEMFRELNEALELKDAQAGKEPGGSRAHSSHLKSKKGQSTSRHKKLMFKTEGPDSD
THRA (gene 7067), sequence (P10827 whole entry, looked up, the tested form may be a part): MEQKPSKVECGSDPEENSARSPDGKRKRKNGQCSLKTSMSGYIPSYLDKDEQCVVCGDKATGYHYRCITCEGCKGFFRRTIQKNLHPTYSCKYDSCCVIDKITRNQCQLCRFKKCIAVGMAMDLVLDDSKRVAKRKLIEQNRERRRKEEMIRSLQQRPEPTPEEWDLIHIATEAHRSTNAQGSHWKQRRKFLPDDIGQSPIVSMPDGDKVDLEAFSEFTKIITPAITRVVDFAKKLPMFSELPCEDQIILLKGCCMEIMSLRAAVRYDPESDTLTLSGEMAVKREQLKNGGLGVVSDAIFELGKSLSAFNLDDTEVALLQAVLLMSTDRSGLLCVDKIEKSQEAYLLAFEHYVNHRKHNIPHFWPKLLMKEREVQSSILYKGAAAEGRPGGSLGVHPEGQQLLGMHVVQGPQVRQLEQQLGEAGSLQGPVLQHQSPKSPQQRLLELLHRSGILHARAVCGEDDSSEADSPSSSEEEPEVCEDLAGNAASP
Retinoic acid receptor RXR-alpha (Homo sapiens), sequence (P19793 whole entry, looked up, the tested form may be a part): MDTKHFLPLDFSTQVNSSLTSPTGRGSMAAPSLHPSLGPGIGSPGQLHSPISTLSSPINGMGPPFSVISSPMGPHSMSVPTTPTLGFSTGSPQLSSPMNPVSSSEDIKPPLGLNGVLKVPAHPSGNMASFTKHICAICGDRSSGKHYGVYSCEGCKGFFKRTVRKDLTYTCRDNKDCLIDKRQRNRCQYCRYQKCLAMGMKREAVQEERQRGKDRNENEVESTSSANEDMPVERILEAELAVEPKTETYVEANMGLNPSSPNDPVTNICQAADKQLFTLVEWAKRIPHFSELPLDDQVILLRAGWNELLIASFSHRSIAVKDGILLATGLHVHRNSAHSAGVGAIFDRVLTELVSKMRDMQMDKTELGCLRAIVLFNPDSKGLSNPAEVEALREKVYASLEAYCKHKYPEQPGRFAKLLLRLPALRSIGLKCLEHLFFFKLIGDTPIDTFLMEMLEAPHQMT

Cc1cccc(C#N)c1
inactive: [1] | [2] | [3] | [4] | [5]

C=CCC1([C@H](C)CCC)C(=O)NC(=O)NC1=O
inactive: [1] | [2] | [3] | [4] | [5]

N#CC(Cl)Cl
inactive: [1] | [2] | [6] | [3] | [4] | [5]

CCCCCCCCCCCOC(=O)c1ccccc1C(=O)OCCCCCCCCCCC
inactive: [1] | [2] | [6] | [3] | [4] | [5]

Cc1c(N)nc([C@H](CC(N)=O)NC[C@H](N)C(N)=O)nc1C(=O)N[C@H](C(=O)N[C@H](C)[C@@H](O)[C@H](C)C(=O)N[C@H](C(=O)NCCc1nc(-c2nc(C(=O)NCCC[S+](C)C)cs2)cs1)[C@@H](C)O)[C@@H](O[C@@H]1O[C@@H](CO)[C@@H](O)[C@H](O)[C@@H]1O[C@H]1O[C@H](CO)[C@@H](O)[C@H](OC(N)=O)[C@@H]1O)c1cnc[nH]1
active: [1] 195 nM and 1.16 µM | [2] 98.3 nM and 922 nM | [3] 86.5 nM and 808 nM | [5] 219 nM and 730 nM

ClP(Cl)(Cl)(Cl)Cl
inactive: [1] | [2] | [5]

CC(C)(Cl)[N+](=O)[O-]
inactive: [1] | [2] | [4] | [5]

c1cc2c(c(N3CCNCC3)c1)OCCO2
inactive: [1] | [6] | [3]

CON(C)C(=O)Nc1ccc(Cl)cc1
inactive: [1] | [2] | [3] | [5]

COc1ccc(C(=O)c2c(C)n(CCN3CCOCC3)c3ccccc23)cc1
inactive: [1] | [2] | [3] | [5]

CC[C@H]1C[C@@H]2C[C@H]3c4[nH]c5ccc(OC)cc5c4CCN(C2)[C@@H]13
inactive: [1] | [2] | [5]

S=C=Nc1ccccc1
inactive: [1] | [2] | [4]

CCC(N)Cc1c[nH]c2ccccc12 (stereo not drawn)
inactive: [1] | [2] | [3] | [5]

CCOP(=O)(OCC)OP(=O)(OCC)OCC
inactive: [1] | [2] | [3] | [5]

C[N+]1(CCF)[C@@H]2CC[C@H]1CC(OC(=O)C(O)(c1ccccc1)c1ccccc1)C2 (stereo partly drawn)
inactive: [1] | [6]

CN1c2ccccc2C(NCCCCCCC(=O)O)c2ccc(Cl)cc2S1(=O)=O (stereo not drawn)
inactive: [1] | [2] | [3] | [5]

O=C1OC(c2ccc(O)c(S(=O)(=O)O)c2)(c2ccc(O)c(S(=O)(=O)O)c2)c2c(Br)c(Br)c(Br)c(Br)c21
inactive: [1] | [2] | [4] | [5]

C[N+]1(C)[C@@H]2CC[C@H]1CC(OC(=O)C(CO)c1ccccc1)C2 (stereo partly drawn)
inactive: [1] | [2] | [3] | [5]

CCCC[n+]1cccc(C)c1
inactive: [1] | [2] | [3] | [5]

CCCCCCCCCCCCCCCCCCn1cc[n+](C)c1
inactive: [2] | [3] | [5]
active: [1] 8.42 µM

CCCCCCCCCCCCCCCl
inactive: [1] | [2] | [3] | [5]

CCCC[N+]1(C)CCCC1 (tested in a mixture with another compound)
inactive: [1] | [2] | [3]
active: [5] 86.9 µM

NCC1(CC(=O)O)CCCCC1
inactive: [1] | [2] | [3] | [5]

O=C1CC[C@@]2(O)[C@H]3Cc4ccc(O)c5c4[C@@]2(CCN3CC2CC2)[C@H]1O5
inactive: [1] | [2] | [5]

CC[C@@H](CO)NC(=O)[C@@H]1C=C2c3cccc4c3c(cn4C)C[C@H]2N(C)C1
inactive: [1] | [2] | [3] | [5]

COc1cc([C@@H]2c3cc4c(cc3[C@@H](O)[C@H]3COC(=O)[C@H]23)OCO4)cc(OC)c1O
inactive: [2] | [3] | [5] | [7] | THRA (gene 7067) | [8] | [9]
active: [1] 35.5 µM

OC(c1ccccc1)(c1ccccc1)C1CCNCC1
inactive: [1] | [2] | [3] | [5]

COc1cc(CC(C)N)cc(OC)c1OC (stereo not drawn)
inactive: [1] | [6] | [3]

[S]=[Sb](=[S])[S][Sb](=[S])=[S]
inactive: [1] | [2] | [3] | [5]
